These results are taken from PubChem BioAssay AID493073 (Broad Institute, 2011).

Screen size: about 1,200 compounds; about 810 (68%) were called active. How the calls were made is not given here. So high a share suggests a set chosen from earlier hits. The list is a sample of the results. Results with a measured potency or affinity are listed apart.

The nature of this test: TRPM1 promoter luciferase signal decrease, dose response, MITF inhibitor project, cell-based, SK-MEL-5, cherry-picked, set 3 (AID 493073). Conditions: SK-MEL-5 TRPM1 promoter luciferase, 24 h; series mostly up to 35 µM.
Regarding `Cc1ccc(/C=c2/sc3n(c2=O)CCCN=3)o1`, the call was inactive.

For the molecule `Cc1ccc2oc(=O)n(CCCOc3ccccc3)c2c1`, the molecule was called inactive.

As for `CCCCOc1ccc(-c2ncc([N+](=O)[O-])cn2)cc1`, the molecule was classed as inactive.

`CN(CC(=O)N1CCCCCC1)S(=O)(=O)c1ccccc1`: the molecule was called inactive.

Regarding `CC1CCN(C(=O)c2cc3ccccc3o2)CC1`, the molecule was classed as inactive.

Take `Nc1nnc(/C=C/c2ccccc2Cl)s1`: the call was inactive.

Regarding `CC(=O)c1c(C)[nH]c(C(=O)Nc2ccc(C)c(C)c2)c1C`, the molecule was called inactive.

With `CC(C)(C)OC(=O)N1CCN(C(=O)c2nc[nH]c2C(=O)N2CCN(c3ccccc3)CC2)CC1`, the call was inactive.

`NC(=O)c1ccccc1NC(=O)/C=C/c1cccc(Cl)c1`: the molecule was called inactive.

In the case of `C=CCN1C(=O)S/C(=C\c2ccc(N3CCOCC3)cc2C)C1=O`, the molecule was classed as inactive.

For `O=Cc1ccc(N2Cc3ccccc3C2)cc1`, the molecule was classed as inactive.

Regarding `Cc1cc(Cl)ccc1OCCCC(=O)N1CCOCC1`, the molecule was called inactive.

For `O=C1N=C(N2CCOCC2)S/C1=C\C=C/c1ccccc1`, the call was inactive.

With `CC(C)(C)N=Cc1cc(-c2ccccc2)sc1O`, the call was inactive.

Take `CCOC(=O)c1cnc2c(ccc3ccccc32)c1N`: the molecule was classed as inactive.

Regarding `c1ccc(-n2ncc3c(NCc4cccs4)ncnc32)cc1`, the outcome was inactive.

As to `COCC(C)Nc1ncnc2c1cnn2-c1ccc(Cl)cc1` (stereo not drawn), the result was inactive.

Turning to `CCCCN=C(C)c1c(O)c2ccccc2oc1=O`, the molecule was classed as inactive.

Regarding `COc1ccccc1-c1nnc(-c2ccc(C)cc2)o1`, the molecule was called inactive.

As to `COc1ccccc1-c1nc(-c2ccc(C)nc2OC)no1`, the outcome was inactive.

On to `CCCCOC(=O)c1[nH]c(C)c(C(=O)OC)c1C`, for which the outcome was inactive.

On to `CCOC(=O)c1cc2sccc2n1CC(=O)N1c2ccccc2CC1C` (stereo not drawn), for which the outcome was inactive.

Turning to `CCN(C(=O)c1ccco1)c1nc(-c2ccc(OC)cc2)cs1`, the outcome was inactive.

Take `CS(=O)(=O)c1ccc2nc(NC(=O)c3ccccc3Br)sc2c1`: the molecule was called inactive.

On to `CCCCOc1ccc(-c2nnn(C(C)(C)C(=O)OC)n2)cc1`, for which the molecule was classed as inactive.

As for `Cc1ccc(-c2noc(CN3CCCCC3)n2)cc1`, the call was inactive.

In the case of `COc1ccc(/C=N/N=C2/SCC(=O)N2Cc2ccccc2)cc1`, the outcome was inactive.

Consider `O=[N+]([O-])c1ccccc1OCCCOc1cccc2cccnc12`, for which the molecule was called inactive.

`C=CCOc1ccc(/C=C/C(C)=N\O)cc1`: the molecule was called inactive.

Regarding `COc1ccc(C(=O)/C=C(\C)Nc2ccc3c(c2)OCO3)cc1`, the outcome was inactive.

For the molecule `O=C(CSc1ccccn1)c1ccc2c(c1)OCO2`, the result was inactive.

Turning to `CCOC(=O)C1(Cc2cccc(OC)c2)CCCN(C(=O)CSC)C1` (stereo not drawn), the outcome was inactive.

In the case of `N#Cc1nc(/C=C/c2ccccc2)oc1NCCCN1CCOCC1`, the call was inactive.

In the case of `Cc1cc(C(=O)Nc2ccc([N+](=O)[O-])cn2)cs1`, the molecule was classed as inactive.

For `Cc1cc(O)ccc1Nc1nc(-c2cccnc2)cs1`, the outcome was inactive.

With `CC(=O)c1cccc(Nc2nc(-c3cccnc3)cs2)c1`, the result was inactive.

For the molecule `C/C(=N/N=C(/C)c1cccs1)c1cccs1`, the molecule was called inactive.

Consider `Cc1nc2cc(NC(=O)Nc3cccc([N+](=O)[O-])c3)ccc2n1C`, for which the outcome was inactive.

In the case of `C/C(=N/Nc1nc(C)c(C)s1)c1cccc([N+](=O)[O-])c1`, the outcome was inactive.

As for `Cc1nn(C)cc1/C=C/C(=O)c1cccs1`, the molecule was called inactive.

For `CCCN1C(=O)c2ccc(C(=O)Nc3cc(C)ccc3O)cc2C1=O`, the call was inactive.

Turning to `CC1Cc2cc(-c3csc(N)n3)ccc2O1` (stereo not drawn), the call was inactive.

For `COc1ccc(Nc2oc(-c3ccc(OC)cc3)nc2C#N)cc1`, the result was inactive.

As to `CC(=O)Nc1ccc2c(c1)ncn2-c1ccccc1`, the molecule was classed as inactive.

Consider `O=C1c2ccccc2CN1c1ccccc1`, for which the molecule was called inactive.

In the case of `N#Cc1cnc2sc3ccccc3n2c1=N`, the call was inactive.

Regarding `CC1(C)CC(=O)c2cnc(N3CCc4ccccc43)nc2C1`, the molecule was called inactive.

In the case of `O=C(NCCSc1ccccc1)c1ccccc1F`, the outcome was inactive.

Turning to `COc1ccc(-c2nc3n(c2C)Cc2ccccc2-3)cc1`, the molecule was called inactive.

`COc1ccc(-c2cc(-c3ccccc3O)[nH]n2)cc1OC`: the molecule was classed as inactive.

Regarding `COc1ccc(C(=O)Nc2nc3ccc(OC)cc3s2)cc1`, the outcome was inactive.

For `CCCOc1ccc(C(=O)Nc2ccc3c(c2)OCCO3)cc1`, the result was inactive.

As for `CCOC(=O)c1ccc(NC(=O)CC2SCCNC2=O)cc1` (stereo not drawn), the result was inactive.

For the molecule `CCOC(=O)c1ccc(NC(=O)c2ccnn2C)cc1`, the outcome was inactive.

In the case of `Cc1ccc(NC(=O)c2ccc(OCC3CCCO3)cc2)c(C)c1` (stereo not drawn), the molecule was classed as inactive.

Take `COc1cc(/C=N/N=C(N)N)ccc1OCc1ccc(Cl)cc1`: the call was inactive.

For `Cc1ccc2nc(-c3ccncc3)[nH]c2c1`, the result was inactive.

In the case of `CC(=O)N/C(N)=N/c1nc(=O)c2ccccc2s1`, the molecule was called inactive.

As to `COc1ccc(/C=N/NC(=O)Cc2cccs2)cc1`, the outcome was inactive.

In the case of `COc1ccc(NC(=O)c2scc(S(=O)(=O)C(C)C)c2N)cc1`, the molecule was called inactive.

`CCOc1ccc(N(CC(=O)Nc2ccc(OC)cc2)S(C)(=O)=O)cc1`: the outcome was inactive.

In the case of `CCSc1nc2c(cnn2-c2ccccc2)c(=O)n1N`, the result was inactive.

Consider `Nc1c(-c2ccc(Cl)cc2)nnn1-c1ccccc1`, for which the result was inactive.

Turning to `CCn1nccc1C(=O)Nc1ccc(C)c(C)c1`, the call was inactive.

With `O=C(CCNc1ccccc1)c1ccc2c(c1)OCO2`, the molecule was classed as inactive.

For `O=C(Nc1ccc(F)c(Cl)c1)c1ccc2c(c1)OCO2`, the outcome was inactive.

With `O=C(Cn1cnc2ccccc2c1=O)Nc1ccc2c(c1)OCCO2`, the outcome was inactive.

For the molecule `Cc1cccc(N(O)C(=O)Nc2cccc(Cl)c2)c1`, the outcome was inactive.

Consider `C=CCn1cccc(C(=O)Nc2ccc(C)c(Cl)c2)c1=O`, for which the result was inactive.

Consider `CC(O)CNC(=O)C1CCN(Cc2ccc(OCc3ccccc3)cc2)CC1` (stereo not drawn), for which the outcome was inactive.

Turning to `Nc1nc2ccccc2n1/N=C/c1ccc(-c2ccccc2)o1`, the result was inactive.

Regarding `Cc1c(/C=C/C(=O)c2ccc(Cl)s2)cnn1C`, the call was inactive.

`CCCCOC(=O)Nc1ccc2c(C)cc(=O)oc2c1`: the call was inactive.

Take `Cc1ccc(NC(=O)c2cc(-c3cccs3)on2)cc1`: the outcome was inactive.

`Cc1ccc2nc(N(CCCN(C)C)C(=O)c3ccc4c(c3)CCCC4)sc2c1`: the outcome was inactive.

Regarding `Cc1cc(C)c2sc(N(CCCN(C)C)C(=O)COc3ccc(Cl)cc3)nc2c1`, the call was inactive.

Consider `CC(=O)N/C(N)=N/c1nc2cc(C)ccc2o1`, for which the result was inactive.

For the molecule `CCOC(=O)c1cn2nc(Oc3ccccc3)ccc2n1`, the result was inactive.

Take `Cc1cn(CCC(=O)Nc2ccccc2N2CCOCC2)c2ccccc12`: the outcome was inactive.

On to `Clc1c(-c2ccccc2)nc2ccccn12`, for which the molecule was classed as inactive.

`CCOC(=O)CSc1nc2cc(OCC)ccc2cc1C#N`: the result was inactive.

For `C=CCNC(=O)Cn1nnc(-c2ccc(-c3ccc(OC)cc3)cc2)n1`, the result was inactive.

On to `O=C(Cn1cnc2c(oc3ccccc32)c1=O)c1ccccc1`, for which the molecule was called inactive.

`c1ccc(Cc2cc(-c3ccccc3)on2)cc1`: the molecule was classed as inactive.

Regarding `O=[N+]([O-])c1c(NCCCO)cc(Sc2ccc(Cl)cc2)c2nonc12`, the molecule was classed as inactive.

For `CC1CC2(C)Oc3ccccc3CC2C(C)C1CNCCCN(C)C` (stereo not drawn), the result was inactive.

Turning to `O=[N+]([O-])c1cccc(/C=N/Nc2ncc(Br)cn2)c1`, the call was inactive.

With `Cc1cc(C)c2c(N)c(C(=O)N/N=C/c3cccnc3)sc2n1`, the call was inactive.

Regarding `Cc1ccc(NC(=O)c2cc3cccc([N+](=O)[O-])c3[nH]2)cc1`, the call was inactive.

Consider `O=C(CC(=O)c1ccccc1)Nc1ccccn1`, for which the call was inactive.

For `N/C(CS(=O)(=O)c1ccccn1)=N\OC(=O)c1ccccc1Cl`, the molecule was classed as inactive.

Consider `COc1ccc(NC(=O)c2cc3ccccc3[nH]2)cc1`, for which the call was inactive.

On to `COC(=O)[C@@H](C)NC(=O)c1ccc2oc(CCc3ccccc3)nc2c1`, for which the call was inactive.
